From PubChem
Most compounds without a hit are left out; they make up all but 8.1% or so of the library.
ELG1 DNA repair: blocks ELG1-dependent DNA repair in HEK293T cells; HEK293T ELG1-luciferase reporter, luminescence, 16 h; DNA damage induced by 5-fluorouridine; Potency, µM (top dose mostly 46.1 µM), hits mostly inhibitors; 2.3% of 330,000 active; AID 504467; further: nearly all actives have a fitted effect of over 55% in size
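In this reporter screen, reduction of luminescence relative to DMSO vehicle indicated activity. Compounds and 5-fluorouridine were added together to 2,000 cells per well, incubated for 16 hr at 37 °C, then developed with ONE-Glo.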
KB-3-1 cytotox: kills parental KB-3-1 adenocarcinoma cells; KB-3-1 viability, CellTiter-Glo ATP luminescence, 72 h; Potency, µM (highest dose often 46.1 µM), hits mostly cytotoxic; 1.4% of 400,000 active; AID 1347075; further: nearly all actives have a fitted effect of over 60% in size
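Multi-concentration cytotoxicity screen in KB-3-1 cells grown in DMEM lacking phenol red with 10% FBS. After 72 h at 37 °C with compound, ATP-dependent luminescence was recorded.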
KB-V1 cytotox: KB-V1 MDR subline cytotoxicity. Potency, µM (top dose mostly 46.1 µM), hits mostly cytotoxic. KB-V1 MDR cells viability, CellTiter-Glo, 72 h. 3.4% of 400,000 active; further: nearly all actives have a fitted effect of over 60% in size
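KB-V1, DMEM (no phenol red) + 10% FBS; cpd pin-transferred, titration series; 72 h, 37 degrees C; CellTiter-Glo, luminescence. Data normalized, curve-fit.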
MCF10A rerep: DNA re-replication induction in MCF 10a cells | MCF 10A DNA re-replication, Hoechst nuclear intensity, 48 h | Potency, µM (doses to about 46.1 µM), hits mostly activators | 2.9% of 350,000 active | AID 624296; further: nearly all actives have a fitted effect of over 50% in size
SW480 rereplic: DNA re-replication induction in SW480 cells; SW480 DNA re-replication, Hoechst DNA content imaging, 48 h; Potency, µM (series often up to 46.1 µM), hits mostly activators; 1.8% of 340,000 active; further: nearly all actives have a fitted effect of over 55% in size
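250 cells/well; 23 nL cpd via pin tool; 48 hr, 37 C, 5% CO2; Hoechst 40 min; imager read of total nuclear intensity, ex 405/em 500-530 nm.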
Of the large screens only hits and unclear results are named; the others gave an inactive call; ! = not confirmed by another sample. The call rests on the fitted dose curve; in most records, active means well fitted curve in the direction sought with a large enough effect; inconclusive means small, poorly fitted or top-dose-only effect, or another doubt; inactive means no such curve, though single readings can be large; an effect the other way counts as inactive or inconclusive.

CCCCC(NC(C)=O)c1nc2ccccc2n1CCC (stereo not drawn)	KB-V1 cytotox 21µM
O=C(C=Cc1cccnc1)c1ccccc1	KB-3-1 cytotox inconclusive, KB-V1 cytotox inconclusive, MCF10A rerep inconclusive (no result: ELG1 DNA repair)
S=c1[nH]nc(-c2cccnc2)n1/N=C/c1ccccc1	ELG1 DNA repair inconclusive
CC(C)=CCCC(C)CN1CCC(N2CCC(C(=O)N3CCOCC3)CC2)CC1 (stereo not drawn)	KB-V1 cytotox inconclusive
O=c1nc(/C=C/c2cccn2-c2ccc([N+](=O)[O-])cc2)cc(C(F)(F)F)[nH]1	none
Brc1ccc2nc(-c3cccs3)c(NCC3CCCO3)n2c1 (stereo not drawn)	ELG1 DNA repair inconclusive, MCF10A rerep 21µM
COc1ccc(C(=O)Nc2ccccc2C(=O)NCc2ccco2)cc1OC	ELG1 DNA repair 15µM, KB-V1 cytotox inconclusive, MCF10A rerep inconclusive
CCN(CC)c1ccc2nc3ccc(N)cc3[n+](-c3ccccc3)c2c1	ELG1 DNA repair inconclusive, KB-3-1 cytotox 0.731µM, KB-V1 cytotox inconclusive, MCF10A rerep inconclusive, SW480 rereplic inconclusive
CS(=O)(=O)N(CC(=O)NCCSC1CCCCC1)c1ccc2c(c1)OCO2	KB-V1 cytotox 18.4µM
Cc1ccc(-c2c(C(=O)N(C)Cc3ccccc3)oc(=O)c3ccccc23)cc1	ELG1 DNA repair inconclusive, KB-3-1 cytotox 18.4µM!, KB-V1 cytotox 4.61µM!, MCF10A rerep inconclusive
Cc1cc2cc(CCNC(=O)c3c(-c4ccccc4Cl)noc3C)c(=O)[nH]c2cc1C	ELG1 DNA repair 13µM (no result: KB-3-1 cytotox, KB-V1 cytotox, MCF10A rerep, SW480 rereplic)
Cc1c(Cl)cccc1Nc1nc(N)nc(CSCCO)n1	none
CCSc1nnc(NC(=O)c2csc3c2CCC(C)C3)s1 (stereo not drawn)	none
Cc1cc(C)cc(C(O)c2ncc(-c3ccccc3Cl)[nH]2)c1 (stereo not drawn)	none (no result: ELG1 DNA repair, MCF10A rerep, SW480 rereplic)
Cc1cccc(NC(=O)c2ccc(CN3CCc4ccccc4C3)cc2)c1C	ELG1 DNA repair inconclusive, KB-3-1 cytotox inconclusive, KB-V1 cytotox inconclusive, MCF10A rerep 23µM
CCOC(=O)c1cccc(NC(=O)CCS(=O)(=O)c2ccc(Br)s2)c1	none
Cc1coc2c1C(=O)C(=O)c1c-2ccc2c1CCCC2(C)C	ELG1 DNA repair inconclusive, KB-3-1 cytotox 6.51µM, KB-V1 cytotox 7.31µM, MCF10A rerep inconclusive
CN(C)c1ccc(/C=N/NC(=O)CN(c2cccc(Cl)c2)S(C)(=O)=O)cc1Br	ELG1 DNA repair 21µM
CC[C@H](C)[C@@H]1OC(=O)[C@@H](C)[C@@H](CC)NC(=O)[C@H](C)N(C)C(=O)C(C)(C)C(=O)C(C)NC(=O)[C@H](Cc2ccccc2)N(C)C(=O)[C@H](C(C)C)N(C)C(=O)CNC(=O)[C@H](CC(C)C)N(C)C(=O)CNC1=O (stereo partly drawn)	KB-3-1 cytotox 1.2µM (no result: ELG1 DNA repair, MCF10A rerep, SW480 rereplic)
Cc1ccccc1NC(=O)c1sc2nc(-c3ccncc3)ccc2c1N	none (no result: ELG1 DNA repair, MCF10A rerep, SW480 rereplic)
OCCNCCNCc1ccccc1OCc1ccccc1	SW480 rereplic 20.6µM
CC(C)=C(NC(=O)c1ccccc1)C(=O)N1CCOCC1	none
O=C(NCC(=O)N(CC1CCCO1)C1(C(=O)NC2CCCCC2)CCCCC1)c1ccccc1 (stereo not drawn)	KB-V1 cytotox 3.3µM
N#Cc1c(N)n(CCc2ccc(F)cc2)c2nc3ccccc3nc12	MCF10A rerep inconclusive, SW480 rereplic 15µM
Cc1[nH]c2ccccc2c1/C=N/NC(=O)C1CC1(c1ccccc1)c1ccccc1 (stereo not drawn)	ELG1 DNA repair inconclusive, KB-3-1 cytotox inconclusive, KB-V1 cytotox inconclusive, MCF10A rerep 23.1µM, SW480 rereplic inconclusive
c1ccc(-n2nnc3c(N4CCOCC4)ncnc32)cc1	ELG1 DNA repair inconclusive, KB-3-1 cytotox inconclusive, KB-V1 cytotox 16µM, MCF10A rerep inconclusive
O=C(Nc1ccccc1Cl)c1ccccc1Cc1ccccc1	ELG1 DNA repair inconclusive
Cc1ccc(C(=O)NNC(=O)C2CCN(c3nccc(C)n3)CC2)cc1	none
CCCn1c(N)c(C(=O)CN(C)CC(=O)Nc2cc(C)ccc2C)c(=O)[nH]c1=O	ELG1 DNA repair inconclusive, KB-3-1 cytotox inconclusive
Cc1ccc(NC(=O)C2CCCN(S(=O)(=O)c3cccc4cccnc34)C2)cc1Cl (stereo not drawn)	none (no result: ELG1 DNA repair, MCF10A rerep, SW480 rereplic)
